Rows were chosen to be rich in hits. Some 2.4% of all compounds tested hit in one or more screens of this group.
D2 PAM-1 – human D2 receptor positive allosteric modulation; P14416; DiscoveRx D2 beta-arrestin cells, luminescence, 90 min; 100% = 57 uM dopamine signal; potentiation, % (concentration not given with the values); 0.23% of 360,000 active; in the data active = potentiation above about 50%; inconclusive = mostly about 30% to 49%
Target sequence (P14416 whole entry, looked up): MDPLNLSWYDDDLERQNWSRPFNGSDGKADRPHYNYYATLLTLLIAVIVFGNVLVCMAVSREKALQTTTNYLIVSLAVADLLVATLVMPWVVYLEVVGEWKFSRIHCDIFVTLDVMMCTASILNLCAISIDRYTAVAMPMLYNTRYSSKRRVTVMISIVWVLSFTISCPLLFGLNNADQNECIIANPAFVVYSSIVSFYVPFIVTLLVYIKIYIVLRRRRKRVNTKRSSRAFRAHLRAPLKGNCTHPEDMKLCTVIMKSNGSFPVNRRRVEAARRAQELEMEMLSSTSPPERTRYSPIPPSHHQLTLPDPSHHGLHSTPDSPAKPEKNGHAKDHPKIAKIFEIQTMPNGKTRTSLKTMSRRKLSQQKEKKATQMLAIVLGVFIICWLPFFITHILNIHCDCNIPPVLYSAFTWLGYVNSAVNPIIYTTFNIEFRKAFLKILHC
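PathHunter D2 cells, attached overnight at 37 deg C, received compound in DMSO plus dopamine at EC20 (50 nM final) for 90 min at 37 deg C. Beta-arrestin recruitment was read as luminescence after 1 h with detection reagent at ambient temperature.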
D2 ag-1 – activates the human D2 dopamine receptor; P14416; HEK293 T-REx D2 cells, calcium flux agonist mode; activation, % at 2 µM; 0.53% of 340,000 active; AID 485358;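 active = activation over 3 SD above normal in the single-dose calcium agonist read, cut at about 30% in these data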; also: 0% is about no effect
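HEK293 Trex D2 cells, tetracycline-induced, o/n 30 C 5% CO2; no-wash Ca dye, RT 30–90 min; 10-cycle baseline, 23 nl cpd added, kinetic Ca read 180 s; agonist hits = positive Ca response.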
D2 ag-2 – activates the human D2 dopamine receptor; 0.084% of 360,000 active; activation, % (no concentration beside the values); DiscoveRx PathHunter D2 beta-arrestin, luminescence, 90 min; 100% = 57 uM dopamine signal; AID 624465; in the data active = activation above about 40%; inconclusive = between about 15% and that limit
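Agonist mode: compounds alone added to overnight-plated D2 PathHunter cells for 90 min at 37 C, with 57 uM final dopamine (EC100) defining full response. Beta-arrestin recruitment detected by chemiluminescent reagent, read after 1 h at ambient temperature.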
D2 antagonist – antagonists of human D2 dopamine receptor. inhibition, % at 10 µM. AID 485344. 2% of 340,000 active. P14416. HEK293 TREx D2 cells, calcium flux, dopamine EC80; in the data active = inhibition above about 30%; inactive = below that, where a call was filed; also: 0% is about no effect
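Compounds are added to dye-loaded, induced HEK293 T-REx cells coupled to calcium release via D2; after a 3 min kinetic read an EC80 dopamine stimulus is given and fluorescence is recorded for 3 more min.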
D2 PAM-2 – D2 dopamine receptor (human) potentiation; HEK293 T-REx D2, calcium flux, EC20 dopamine potentiation; potentiation, % at 10 µM; 0.34% of 340,000 active; P14416;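 active = potentiation over 3 SD above the plate norm, cut at about 30% in these data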; also: 0% is about no effect
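Primary screen. Calcium kinetics in induced HEK293 T-REx D2 cells: compound pre-addition 180 s, EC20 dopamine, 180 s more.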
The depositor's hits bear a star; ? = inconclusive; · = no result given.

SMILES | D2 PAM-1 | D2 ag-1 | D2 ag-2 | D2 antagonist | D2 PAM-2
CN(C)S(=O)(=O)c1ccc(N2CCCC2)c(C(=O)NNC(=O)COc2ccccc2Cl)c1 | -16 | -1 | -2 | 20 | 3
COC(=O)c1ccc(C(c2c(N)n(CC(C)C)c(=O)[nH]c2=O)N2CCN(c3ccccc3)CC2)cc1 (configuration not stated) | -3 | · | 1 | · | ·
CCOC(=O)c1sc2ccccc2c1S(=O)(=O)Nc1cccc(C(F)(F)F)c1 | · | 1 | · | · | -3
NC(=O)CCN1CCN(CCOC2Cc3cc(Cl)ccc3Sc3ccccc32)CC1 (configuration not stated) | -37 | 0 | 3 | 94* | -25
N#CCc1ccc(NC(=O)/C=C/c2ccc([N+](=O)[O-])o2)cc1 | -7 | 0 | 14 | 32* | 0
CCOc1ccc(S(=O)(=O)N2CC(=O)Nc3ccccc32)cc1C#N | -1 | 0 | -3 | 2 | -4
O=S(=O)(NCCc1ccc(F)cc1)c1cc(C(F)(F)F)ccc1Br | · | · | -1 | · | ·
On1onc2c3cc(-c4ccccc4)nc3ccc21 | 59* | 0 | 14 | -3 | 1
COc1ccccc1C(=O)NC1CC2CCC(C1)N2Cc1ccccc1 (configuration not stated) | -5 | -1 | 1 | 89* | -32
O=C(NCC(=O)N1CCN(Cc2ccccc2)CC1)c1cccs1 | -1 | · | 7 | · | ·
Nc1cc(=O)nc(SCC(=O)N2CCN(c3ccccc3)CC2)n1-c1ccccc1 | -9 | 13 | 0 | 6 | -2
COc1cccc(NC(=O)CSc2cc(C)[nH]c(=O)n2)c1 | · | 1 | · | · | 15
CC(=O)c1cccc(NC(=O)c2ccc(C)c(S(=O)(=O)N3CCOCC3)c2)c1 | -3 | 1 | -1 | 50* | 9
COc1cc(NC(=O)C2CCN(S(=O)(=O)c3c(C)noc3/C=C/c3ccccc3F)CC2)cc(OC)c1OC | · | 0 | · | · | 1
Cc1sc2nc(CSCC(=O)Nc3c(F)cccc3F)[nH]c(=O)c2c1C | 7 | 0 | -2 | 2 | 4
Cc1ccccc1C(=O)OCCN(C)Cc1ccccc1 | -16 | -2 | -5 | 32* | -21
Cc1nnc(Sc2nc3ccccc3o2)c2ccccc12 | -19 | 0 | -3 | -10 | 32*
COc1ccc(NC(c2ccccc2)c2ccncc2)cc1 (configuration not stated) | -1 | 0 | 5 | 41* | 2
C=CC(C)(C)c1[nH]cnc1/C=C1\NC(=O)C(C(C)C)NC1=O (configuration not stated) | 1 | 1 | 1 | 76* | 6
Cc1sc2ncn(CC(=O)Nc3ccc(F)cc3F)c(=O)c2c1S(=O)(=O)N1CCC(C)CC1 | · | 0 | · | · | -6
CCN(CCNc1ccc(Cl)cc1[N+](=O)[O-])C(=O)c1cc([N+](=O)[O-])c(N(C)C)cc1OC | -21 | 0 | -5 | 34* | -8
COc1ccc(OC(C)C(=O)NCc2nc(-c3cccc(C)c3)no2)cc1 (configuration not stated) | · | · | · | · | 0
Cc1cccc(N2CCN(c3nc4ccc(C(=O)c5ccccc5)cc4n4cnnc34)CC2C)c1 (configuration not stated) | · | 0 | · | · | 8
CC(C)c1ccc(Nc2ncnc3c2nc2n3CCCC2)cc1 | · | -3 | · | · | 3
COC(=O)c1ccccc1-c1c2ccc(=N)cc-2oc2cc(N)ccc12 | -15 | 97* | -16 | 77* | -20
SMILES | D2 PAM-1 | D2 ag-1 | D2 ag-2 | D2 antagonist | D2 PAM-2
CCCn1c(=O)c2sccc2n2c(CCCC(=O)Nc3cccc(CC)c3)nnc12 | · | 1 | · | · | -5
COc1ccccc1C(=O)Nc1cccc(OCc2cc(=O)n3ccccc3n2)c1 | · | -2 | · | · | 6
COc1cc(NC(=S)NCc2cccnc2)cc(OC)c1 | -3 | 0 | -1 | 1 | -3
COc1ccccc1-c1nc2c(c(SCC(=O)Nc3ccccc3F)n1)Cc1c(CO)cnc(C)c1O2 | · | 0 | · | · | 2
Cc1cccc(S(=O)Cc2ccc(C(=O)NC3CCCCCC3)o2)c1 (configuration not stated) | · | -1 | · | · | -2
Clc1ccc(-c2nnc(SCc3nc(-c4ccccc4)no3)o2)cc1 | -3 | 0 | -5 | 41* | -8
COc1cc(C2C(=O)N(C3CCC(C)CC3)CC(=O)N2CCc2ccc(Cl)cc2)ccc1OC(C)C (configuration not stated) | · | 1 | · | · | 8
N#CN=C(c1ccccc1)c1ccccc1 | -4 | 1 | 0 | 7 | 1
S=c1[nH]c(-c2ccccc2)cs1 | -16 | 0 | 5 | 8 | 11
Cc1ccc(NC(=O)Cn2c(=O)n(CCCCC(=O)NCc3ccc4c(c3)OCO4)c(=O)c3ccccc32)cc1 | · | 1 | · | · | ·
CC(=O)c1ccc(N2CCN(C(=O)/C=C/c3ccc(S(=O)(=O)N4CCOCC4)cc3)CC2)cc1 | -7 | 1 | -3 | 50* | -8
CCn1c(SCC(=O)Nc2ccc3c(c2)c2ccccc2n3CC)nnc1-c1ccco1 | -21 | 0 | 0 | 45* | 9
CC(C)CCNC(=O)c1ccc2c(c1)N(C)C(=O)c1ccccc1S2 | -23 | 2 | -2 | 47* | -21
Cc1c2ccccc2nc2c(F)c(NC(C)C)c(F)c(F)c12 | 5 | 45* | 2 | 28 | 2
C=CCc1c(C)nc2nc(SCC(=O)Nc3ccc(OCC)cc3)nn2c1C | · | · | · | · | -2
CCOc1ccc(Cn2c(CNS(=O)(=O)c3cccs3)nc3cccnc32)cc1 | · | -2 | · | · | 17
CC1(C)C(=S)N(Cc2ccccc2)c2ccccc21 | 63* | -1 | 6 | 1 | -3
O=C1N(Cc2ccccc2F)c2ccccc2C12OCCCO2 | -12 | 0 | -3 | -4 | 40*
CC(=O)c1ccccc1NS(=O)(=O)c1cc2c(cc1C)NC(=O)CO2 | · | 0 | · | · | -7
CCn1c(=O)c2cc(C(=O)N(CC(C)C)CC(C)C)sc2c2ccccc21 | · | 0 | · | · | 13
C1=CC2c3ccccc3NC(c3ccncc3)C2C1 (configuration not stated) | 70* | 1 | 14 | -16 | 3
COc1ccc(N(Cc2ccccc2)C(=O)c2nc(S(C)(=O)=O)ncc2Cl)cc1 | · | 8 | · | · | -7
Cc1nn(C)c(C(=O)NNC(=S)NCc2ccco2)c1Cl | -23 | -1 | -4 | -17 | 34*
Cc1c(C)c2c(OCC(=O)NCc3ccco3)cc3c(c2oc1=O)CCC(C)(C)O3 | -20 | 1 | -3 | 30* | 3
CCc1ccccc1NC(=O)NC1CC2CCC(C1)N2Cc1ccco1 (configuration not stated) | -33 | 0 | -4 | 32* | -25
O=C(NCCc1ccccc1)C(=O)NCC1OCCN1S(=O)(=O)c1ccc(Br)cc1 (configuration not stated) | -4 | 0 | 11 | 31* | -2

Screening data as filed in PubChem BioAssay.
